Bioassay records as filed in PubChem.
Rows were chosen to be rich in hits. Some 3.8% of all compounds tested hit in one or more screens of this group.
esBAF inh – SWI/SNF esBAF complex inhibition | mouse ES cells, Bmi1-luciferase knock-in reporter, 24 h; 100% = twice the neutral-well signal | reporter increase, % at 12.5 µM | actives 2% (n = 350,000) | AID 602393; in the data active means activation above about 40%; inconclusive means no clear call, values can overlap the other calls;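 further: a rise in the Bmi1 reporter signal indicates esBAF inhibition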
Wnt bcat act – Wnt/beta-catenin pathway activation; Wnt/beta-catenin reporter cell assay, activator, plate reader; activation, % at 9.35 µM; actives 1.2% (n = 300,000); AID 743398; in the data active means activation above about 30%, passing the limit was not always enough; inconclusive means no clear call, values can overlap the other calls
HSF1 activator – increases HSF-1 driven luciferase reporter signal; activation, % at 9 µM; actives 1.7% (n = 300,000); AID 504408; NIH3T3-HGL HSF-1 luciferase reporter, MG132, 8 h; 100% = twice DMSO control signal;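 active means mean replicate activation of at least 50% with a set share of replicates each reaching 50%; inconclusive means only one of those two conditions met; inactive means mean below 50% and too few replicates reaching it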
MITF act – MITF TRPM1 promoter activation in melanoma cells. SK-MEL-5 TRPM1-promoter luciferase, 24 h; % of positive control, neutral wells = 0. activation, % at 12.5 µM. actives 0.75% (n = 300,000). AID 588334;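 active means mean activation of at least 80% with every replicate also reaching 80%; inconclusive means mean reaches 80% but some replicate falls short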
HSF1 inhib – HSF1 inhibition; actives 0.77% (n = 300,000); NIH3T3-HGL HSE-luciferase, MG132-induced, luminescence 8 h; hits give low values; activity change, negative = inhibition, % at 7.5 µM (by protocol);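 active means more than half of replicate wells show activity change below -50%, luminescence cut by over half; inconclusive means some wells, but at most half, below -50%; inactive means no replicate well below -50%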;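 further: luciferase reports HSF-1 transcriptional activity via heat shock element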
Large screens that a line does not name were inactive.

CC(=O)c1sc(NC(=O)c2ccccc2F)nc1-c1ccccc1	MITF act 88 (no result: esBAF inh)
CCCC#Cc1cnc2c(c1)C(=O)N([C@H](C)CO)C[C@H](C)[C@H](CN(C)C(=O)C1CCOCC1)O2	none (no result: Wnt bcat act, HSF1 activator, MITF act, HSF1 inhib)
Cc1cccc(C)c1OCc1cc(C(=O)N2CCC(c3ccccc3)CC2)no1	none
O=C(NC(=S)Nc1ccc2c(c1)OCCO2)c1ccccc1	none (no result: Wnt bcat act)
C[C@@H]1CN([C@H](C)CO)C(=O)c2ccccc2-c2ccccc2CO[C@@H]1CN(C)C	none (no result: Wnt bcat act, HSF1 activator, MITF act, HSF1 inhib)
Cc1nnnn1/C(=C\c1ccccc1)C(=O)OCC(=O)NC(C)(C)C	none (no result: Wnt bcat act)
O=C(Nc1ccc(N2CCN(C(=O)c3ccco3)CC2)cc1)c1cccc(F)c1	esBAF inh 54 (no result: MITF act)
COc1ccccc1/C=C/C=C1\Oc2c(ccc(O)c2CN(C)C)C1=O	none
Cc1cccc(-c2nc(C#N)c(N3CCCCCC3)o2)c1	esBAF inh 73 (no result: Wnt bcat act)
CCOC(=O)c1sc(NC(=O)c2sccc2C)cc1C	Wnt bcat act 59, HSF1 activator 73 (no result: MITF act)
COc1ccc(S(=O)(=O)Nc2ccc3c(c2)C(=O)N([C@@H](C)CO)C[C@H](C)[C@@H](CN(C)C(=O)Nc2ccc(F)cc2)OCCCC[C@H](C)O3)cc1	none (no result: Wnt bcat act, HSF1 activator, MITF act, HSF1 inhib)
CS(=O)(=O)c1ccc(C(=O)OCC(=O)NC(=O)C2COc3ccccc3O2)cc1[N+](=O)[O-] (stereo unspecified)	none (no result: HSF1 activator, HSF1 inhib)
CCN(CC(=O)Nc1cccc(OC)c1)CC(=O)Nc1ccc(Br)c(C)c1	HSF1 activator 55 (no result: MITF act)
O=C(NCc1ccccc1)[C@@H]1[C@@H](CO)[C@@H]2Cn3c(cccc3=O)[C@H]1N2Cc1cccnc1	none (no result: Wnt bcat act, HSF1 activator, MITF act, HSF1 inhib)
Cc1cc(NC(=S)Nc2ccc(C)c(Cl)c2)n[nH]1	Wnt bcat act inconclusive, MITF act 91 (no result: esBAF inh)
Nc1nnc(SCCCOc2ccc(F)cc2)s1	none
COc1ccc(-c2cn(CC3CCCCC3)nn2)cc1	esBAF inh 67, MITF act 88
CN1CCN(c2ccc(S(=O)(=O)N3CCCCC3)cn2)CC1	none (no result: esBAF inh, Wnt bcat act)
CCCN1C[C@@H](C)[C@@H](OC)CN(C)C(=O)c2cc(NS(C)(=O)=O)ccc2OC[C@@H]1C	none (no result: Wnt bcat act, HSF1 activator, MITF act, HSF1 inhib)
COc1ccc(NC(=O)c2ccc(OCC3CCCO3)cc2)cc1Cl (stereo unspecified)	esBAF inh 42 (no result: HSF1 activator, HSF1 inhib)
Cc1ccc(CNC(=O)c2cc(-c3ccccc3)nn2Cc2cc(C)no2)cc1	esBAF inh inconclusive, MITF act 125
Nc1ccc(/C=C/C(=O)c2cccs2)cc1	esBAF inh 68
O=C(Nc1ccc(Nc2ccccc2)cc1)c1cc([N+](=O)[O-])ccc1Cl	HSF1 activator 134.2 (no result: MITF act)
CCOC(=O)c1sc(NC(=O)c2ccc(Br)o2)cc1C	esBAF inh 91, MITF act 94 (no result: Wnt bcat act)
CCC(=O)N1CCc2cc(-c3csc(NC(=O)c4ccco4)n3)ccc21	esBAF inh 45
O=C(O)c1cc(N/N=C/c2ccc3c(c2)OCO3)ccc1Cl	none (no result: esBAF inh)
CC(C)c1ccc(CN(C)C(=O)c2ccc(S(=O)(=O)NCc3ccco3)cc2)cc1	Wnt bcat act 34 (no result: HSF1 activator, MITF act, HSF1 inhib)
O=C(NCc1ccc(N2CCCC2=O)cc1)Nc1ccccc1	HSF1 activator 54 (no result: Wnt bcat act)
COc1ccc2nc3sc(C(=O)NCc4cccs4)c(N)c3cc2c1	HSF1 activator 55 (no result: esBAF inh, Wnt bcat act, MITF act)
Oc1ccc(Nc2nc3ccccc3nc2Nc2ccc(O)cc2)cc1	HSF1 inhib -86 (no result: Wnt bcat act, MITF act)
COc1ccc(C(c2c(O)ccc3ccccc23)N2CCOCC2)c(OC)c1 (stereo unspecified)	Wnt bcat act 76, HSF1 activator 106 (no result: esBAF inh, MITF act)
COc1ccc2c(c1)c(C(=O)N/N=C/c1ccccc1Cl)c(C)n2C	HSF1 activator 56 (no result: MITF act)
CCC(=O)N1C[C@@H](C)[C@@H](OC)CN(C)C(=O)c2cc(NC(=O)c3cc(C)on3)ccc2OC[C@@H]1C	none (no result: Wnt bcat act, HSF1 activator, MITF act, HSF1 inhib)
C=CCn1c2ccccc2c2nnc(SCC(=O)O)nc21	HSF1 inhib -60
CO[C@@H]1CN(C)C(=O)c2ccc(NC(=O)c3ccc(F)cc3)cc2OC[C@@H](C)N(C)C[C@H]1C	none (no result: Wnt bcat act, HSF1 activator, MITF act, HSF1 inhib)
Cc1cc(NC(=O)c2ccc(C)c([N+](=O)[O-])c2)no1	none (no result: esBAF inh, Wnt bcat act)
Cc1ccccc1NC(=O)COC(=O)c1ccc(S(C)(=O)=O)c([N+](=O)[O-])c1	HSF1 inhib -93 (no result: esBAF inh)
CC(=O)Nc1ccc2c(c1)nc1n2CCSC1	none (no result: Wnt bcat act)
Cc1cccc(C(=O)OCC(=O)c2ccc3c(c2)OCCO3)c1O	Wnt bcat act inconclusive (no result: HSF1 activator, HSF1 inhib)
C/C(=N\NC(=O)c1cc(C)[nH]n1)c1ccc(-c2ccccc2)cc1	none
COc1ccc(-c2noc(COc3ccccc3OC)n2)cc1OC	none (no result: MITF act)
C[C@H](CO)N1C[C@H](C)[C@@H](CN(C)Cc2ccc(Oc3ccccc3)cc2)Oc2c(NC(=O)C3CCCCC3)cccc2C1=O	none (no result: Wnt bcat act, HSF1 activator, MITF act, HSF1 inhib)
C[C@@H]1CN([C@H](C)CO)S(=O)(=O)c2ccc(C#CC3(O)CCCC3)cc2O[C@H]1CN(C)C	none (no result: Wnt bcat act, HSF1 activator, MITF act, HSF1 inhib)
O=C(/C=C/Nc1ccc(F)cc1)c1ccco1	none (no result: Wnt bcat act)
Cc1ccc(-c2cc(C(=O)N/N=C/c3ccccc3O)n[nH]2)o1	none
CCC1CCc2c(sc(NC(=O)c3ccco3)c2C(N)=O)C1 (stereo unspecified)	esBAF inh 60, Wnt bcat act 37 (no result: MITF act)
O=C(c1cccs1)N1CCN=C1SCc1ccc(F)cc1	Wnt bcat act 37.0 (no result: esBAF inh)
CN1C[C@H]2[C@@H](c3ccccc31)[C@@H](CO)N2C(=O)Nc1ccc(F)cc1	none (no result: Wnt bcat act, HSF1 activator, MITF act, HSF1 inhib)
COc1ccc(S(=O)(=O)N(C)C[C@H]2Oc3ccc(NS(=O)(=O)c4ccc(C)cc4)cc3CC(=O)N([C@H](C)CO)C[C@@H]2C)cc1	none (no result: Wnt bcat act, HSF1 activator, MITF act, HSF1 inhib)
COc1ccccc1C(=O)Nc1ccc2c(c1)OC[C@@H](C)N(CC1CC1)C[C@@H](C)[C@@H](OC)CN(C)C2=O	none (no result: Wnt bcat act, HSF1 activator, MITF act, HSF1 inhib)
Cc1cc(C(=O)COC(=O)c2ccc3c(c2)OCO3)c(C)n1Cc1cccs1	none
O=C1CC(NNc2nc3ccccc3s2)C(=O)N1c1ccccc1 (stereo unspecified)	none (no result: Wnt bcat act)
COc1cc2oc3ccccc3c(=O)c2cc1OC	none (no result: Wnt bcat act)
Cn1c(SCc2ccccc2F)nc2cccnc21	esBAF inh 43, HSF1 activator 63 (no result: Wnt bcat act, MITF act)
COc1cccc(OCc2cc(/C=N/Nc3ccc(C(=O)O)cc3)ccc2OC)c1	esBAF inh 59, HSF1 inhib -73
CCCCCn1c(N2CCN(c3cccc(Cl)c3)CC2)nc2c1c(=O)[nH]c(=O)n2C	HSF1 activator 111 (no result: Wnt bcat act)
COc1ccc(CN(C)C[C@@H]2Oc3c(NS(=O)(=O)c4ccc(C)cc4)cccc3C(=O)N([C@H](C)CO)C[C@@H]2C)cc1	none (no result: Wnt bcat act, HSF1 activator, MITF act, HSF1 inhib)
